Hits are enriched below; roughly 12% of the tested compounds scored in any of these assays.
BAZ2B block: blocks human BAZ2B; Q9UIF8; AlphaScreen BAZ2B-H3K14Ac peptide displacement; Potency, µM (series often up to 114 µM), usual class: inhibitors; 360,000 compounds, 4.4% hits; AID 504333; further: nearly all actives have a fitted effect of over 60% in size
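Multi-concentration screen (max 110 uM) measuring displacement of acetylated histone H3 peptide from BAZ2B by AlphaScreen, using 50 nM protein, 50 nM peptide and 10 ug/mL streptavidin donor plus Ni-chelate acceptor beads.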
L3MBTL1 inh: L3MBTL1 (human) inhibition. 230,000 compounds, 0.66% hits. Potency, µM (doses to about 57.1 µM), usual class: inhibitors. AID 485360. Q9Y468. AlphaScreen L3MBTL1–H3K9me1 peptide binding; further: nearly all actives have a fitted effect of over 60% in size
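First, the protein-peptide complex forms for 30 min at room temperature (L3MBTL1 50 nM, biotinylated H3K9me1 peptide 75 nM). Next, compounds are pin-transferred and incubated 30 min. Finally, AlphaScreen beads are added and read after 30 min.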
HP1b chromo inh: blocks HP1-beta chromodomain binding to methylated histone tails; P83916; AlphaScreen HP1-beta / biotin-H3K9me3 peptide binding; AID 540317; 390,000 compounds, 0.56% hits; Potency, µM (highest dose often 114 µM), usual class: inhibitors; further: nearly all actives have a fitted effect of over 70% in size
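Compound inhibition of the preformed complex between 50 nM HP1-beta and 50 nM biotinylated H3K9me3 peptide was read by AlphaScreen. Buffer was PBS pH 7.4 with 0.01% Tween-20. Incubations ran 30 min at room temperature, with 10 ug/mL donor/acceptor beads.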
Sfp PPTase inh: Sfp phosphopantetheinyl transferase inhibition. 310,000 compounds, 3.5% hits. Biochemical Sfp PPTase activity, qHTS. Q9F4F7. AID 1490. Potency, µM, hits mostly inhibitors;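 further: the enzyme is Sfp with the accession as filed and its product quenches rhodamine fluorescence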
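Buffer: 50 mM Hepes-Na pH 7.6, 10 mM MgCl2, 0.01% Nonidet P-40, 0.01% BSA. Enzyme 15 nM, pre-exposed to compound 15 min; substrates then added and fluorescence change tracked over 30 min.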
G9a block: blocks human histone lysine methyltransferase G9a; Q96KQ7; G9a H3K9 monomethylation, AlphaScreen, 2 h; AID 504332; 350,000 compounds, 8.8% hits; Potency, µM (titrated, usually from 102 µM), hits mostly inhibitors; further: nearly all actives have a fitted effect of over 75% in size
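Methyltransferase reactions run at room temperature for 2 h (20 nM enzyme, 500 nM biotin-H3K9 peptide, 20 uM SAM) after a 15 min compound preincubation; product detected by AlphaScreen beads and anti-H3K9me1 antibody.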
JMJD2A Tudor inh: blocks the human JMJD2A Tudor domain | Potency, µM (highest dose often 114 µM), most hits filed as inhibitors | O75164 | 390,000 compounds, 4.4% hits | AlphaScreen JMJD2A-Tudor / H3K4me3 peptide binding; further: nearly all actives have a fitted effect of over 50% in size
A number is an active result; – = inactive; ? = inconclusive; · = no result shown; ! = not active in a repeat; [ ] = dose if it differs, or a comment. The call rests on the fitted dose curve; in most records, active means well fitted curve in the direction sought with a large enough effect; inconclusive means small, poorly fitted or top-dose-only effect, or another doubt; inactive means no such curve, though single readings can be large; an effect the other way counts as inactive or inconclusive.

SMILES	BAZ2B block	L3MBTL1 inh	HP1b chromo inh	Sfp PPTase inh	G9a block	JMJD2A Tudor inh
CCCn1c(C)nc2c(N3CCC(N4CCN(C)CC4)CC3)nc(C)nc21	·	·	·	–	·	·
Cc1ccc(Nc2nnc(SCC(=O)Nc3ccc(S(=O)(=O)N4CCOCC4)cc3)s2)cc1	–	·	–	–	?	–
COc1cc[n+]([O-])cc1[N+](=O)[O-]	·	·	–	·	·	–
C=CCOc1cccc(C2C(C(=O)c3ccco3)=C(O)C(=O)N2Cc2cccnc2)c1 (stereo not given)	–	·	–	–	32µM	–
CCC1CN(C(=O)Nc2cc(C)cc(C)c2)c2ccccc2O1 (stereo not given)	?	·	–	·	?	–
CCCn1c(-c2ccc(F)cc2)nc2c(NCCCN3CCCCC3C)nc(C)nc21 (stereo not given)	·	·	·	–	·	·
COc1cc2nc(N(CCCN(C)C)C(=O)c3ccc(S(=O)(=O)N(C)C4CCCCC4)cc3)sc2cc1OC	–	–	–	·	44.7µM	–
COc1ccc(OC)c(C2C(C(=O)c3cccs3)=C(O)C(=O)N2CCN(C)C)c1 (stereo not given)	–	–	–	–	50µM	–
O=C(Nc1ccccc1)c1ccc2nc(-c3ccco3)c(-c3ccco3)nc2c1	–	?	?	20µM	?	50µM
CC1CCc2c(sc3nc(-c4cc5ccccc5oc4=O)nc(Cl)c23)C1 (stereo not given)	–	·	–	·	–	–
COc1ccc(C2c3c(-c4ccccc4O)n[nH]c3C(=O)N2Cc2ccco2)cc1OC (stereo not given)	56µM	?	–	–	–	?
COc1cc(C(=O)CSc2nnc(-c3ccc(O)cc3)n2CC2CCCO2)ccc1NC(C)=O (stereo not given)	–	–	–	?	–	–
N#Cc1c(N)n(-c2cccc(Cl)c2)c2nc3ccccc3nc12	–	·	–	·	–	–
O=C(Cn1c(=O)oc2ccccc21)Nc1nc(-c2ccccc2)cs1	–	–	–	–	–	–
CC[C@H](C)[C@@H](C(=O)NCCCCCCCCCCC(=O)N1CCN(C(=O)OC(C)(C)C)CC1)n1cc(CCCCCNC(=O)OC(C)(C)C)nn1	–	–	–	·	–[2.33 µM]	–
CN1CCN(c2oc(-c3ccccc3)nc2S(=O)(=O)c2ccc(Br)cc2)CC1	35.5µM	·	?	–	·	56.2µM
COc1ccc(N2CCN(c3oc(COc4ccc(Cl)cc4)nc3C#N)CC2)cc1	3.5µM	?	?	–	?	?
N#C/C(=C\c1ccccc1)C(=O)NCc1ccc(F)cc1	–	·	–	–	–	–
CC(=O)Nc1ccc(S(=O)(=O)Nc2cc(S(=O)(=O)N3CCCCC3)ccc2O)cc1	–	–	–	·	28µM	?
CN(C(=O)CSC(=O)c1ccccc1)c1ccccc1	–	·	–	–	–	–
O=C(CN1CCOCCOCCOCC1)Nc1ccccc1	–	·	–	–	?	–
Cc1cc(C(=O)O)ccc1-c1ccc(CO)o1	–	?	–	?	?	–
Cc1ccc2nc3c(cc(C#N)c(=O)n3-c3nnc(SCc4ccc(F)cc4)s3)c(=O)n2c1	–	·	–	·	–	–
COc1cccc(C2C(C(=O)c3cc4ccccc4o3)=C(O)C(=O)N2c2cc(C)on2)c1 (stereo not given)	–	·	–	–	45µM	–
C=CCSc1nc2sc3c(c2c(=O)n1-c1ccccc1)CCN(C)C3	?	·	–	–	–[0.501 µM]	–
SMILES	BAZ2B block	L3MBTL1 inh	HP1b chromo inh	Sfp PPTase inh	G9a block	JMJD2A Tudor inh
Oc1ccc(CN2CCC(Cc3ccccc3)CC2)c2cccnc12	20µM	·	–	–	35µM	25µM
O=C1c2ccccc2[C@@H]2C[C@@H](O)[C@H](Nc3ccccc3-c3ccccc3)CCN12	·	–	–	·	·	–
Cc1ccc(C)c(NC(=S)NCCSc2ccc(Cl)cc2)c1	?	–	–	–	–	–
CNS(=O)(=O)c1cccc(C(=O)OC2CCCCC2=O)c1 (stereo not given)	–	–	–	–	12.6µM	–
CCOC(=O)C1CCN(S(=O)(=O)c2ccc3c4c(cccc24)C(=O)N3CC)CC1	·	–	–	·	·	–
CCCOc1ccc(NCC(=O)Nc2ccc(C)cc2C)cc1	?	–	–	–	8.91µM	?
O=C(Cn1cnc2c(cnn2-c2ccc(F)cc2)c1=O)NCc1ccco1	–	–	–	–	–	–
CCn1c(C)c(C)c2cc(C(=O)NCc3ccc(N(C)C)cc3)ccc21	22µM	·	?	·	13µM	22µM
C=CCc1c(C)[nH]c2c(OC)cccc2c1=S	–	–	–	13µM	4µM	?
Cc1ccc(CNC(=O)CS(=O)(=O)c2cn(CC(=O)N3CCOCC3)c3ccccc23)cc1	–	·	–	40µM	25µM	–
Cc1onc(-c2c(F)cccc2Cl)c1C(=O)ONC(=O)c1ccco1	–	·	–	–	50µM	40µM
Cc1[nH]n(-c2ccccc2)c(=O)c1C(c1ccccc1C(=O)O)c1c(C)[nH]n(-c2ccccc2)c1=O	–	–	–	–	?	–
CCCS(=O)(=O)c1c(S(=O)(=O)CCC)c2cnccn2c1C(=O)c1ccc(OC)cc1	–	–	–	–	50.1µM	–
Cc1ccc(N(CC2=NCCN2)c2cccc(O)c2)cc1	–	–	–	79.4µM!	–[12.7 µM]	–
COc1ccc(N2CCN(C(=O)c3ccc4c(c3)[nH]c(=S)n3c5ccccc5nc43)CC2)cc1	?	–	·	–	13µM	·
Cn1c(=O)c2cc(S(=O)(=O)NC(Cc3ccccc3)C(=O)NCc3ccco3)ccc2n(C)c1=O (stereo not given)	–	·	–	–	63µM	–
COc1ccc(-c2nnn(CC(=O)N(CC(=O)NC3CCCC3)c3ccccc3)n2)cc1OC	–	–	–	–	–	18µM
Oc1ccccc1C1=NN(c2ccccc2)C(c2ccc(F)cc2)C1 (stereo not given)	–	·	–	–	–	–
COc1ccccc1NS(=O)(=O)c1cccc(-n2c(O)c(C=Nc3ccccc3C(=O)O)c3ccccc3c2=O)c1	40µM	–	?	–	45µM	56µM
O=C(NCCCc1ccccc1)c1ccc(F)cc1	–	–	–	–	–	–
O=C(CSc1ncn[nH]1)N1N=C2/C(=C\c3ccco3)CCCC2C1c1ccco1 (stereo not given)	·	·	–	·	·	–
Cn1c(=O)c(C#N)c(-c2ccc(F)cc2)c2cc(C(=O)c3cc(Cl)cc(Cl)c3O)cnc21	35µM	–	?	45µM	?	45µM
CN(C(=O)c1cnc(N2CCN(c3ncccn3)CC2)c2ccccc12)c1ccc(Cl)cc1	–	–	–	56µM	–	–
O=C(NNc1ccccc1)/C(=C\c1cccnc1)NC(=O)c1ccccc1	–	–	–	–	3.98µM	–
Cc1ccc(C(=O)N2CCCC(Nc3ccc(F)cc3)C2)cc1C (stereo not given)	?	·	–	–	–	–
O=C(CSc1nnc(-c2ccncc2)n1Cc1ccco1)Nc1ccccc1Cl	–	–	–	44.7µM	?	?
COc1cccc(N=Cc2c[nH][nH]c2=O)c1	–	–	–	–	·	56µM
CCOc1cccc(C2/C(=C(/O)c3ccc4c(c3)CC(C)O4)C(=O)C(=O)N2CCCn2ccnc2)c1 (stereo not given)	?	·	–	–	?	–
COc1ccc(CNc2ccc3c(c2)nc(C)n3C)cc1	–	–	–	–	3.5µM	–

Screening data as filed in PubChem BioAssay.
